Reference: PubChem BioAssay (EPA / NIEHS)
Calls of active or inactive are those of the source. How the source made its calls: active means hit-call score of the fitted dose curve at least 0.9, where 1 is the maximum; inactive means score below 0.9.

Key:
Settings in all cases: mRNA level, 48 h; actives raise or lower the signal
[1] = read-out: Ezrin (EZR), EZR (gene 7430); assay: LTEA_HepaRG_EZR: Life Technologies and Expression Analysis (LTEA) Assay for Ezrin (EZR) using HepaRG (AID 2283491)
Method in brief: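 Differentiated human HepaRG cells, 48 h after plating, were exposed in serum-free induction medium for 48 hours to eight half-log concentrations up to 100 uM in 0.5% DMSO. EZR mRNA was measured by TaqMan qRT-PCR, normalized to ACTB, GAPDH and POLR2A, and fitted bidirectionally against DMSO.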

[2] = read-out: Cytochrome P450 3A7 (Homo sapiens) (UniProt P24462); assay: LTEA_HepaRG_CYP3A7: Life Technologies and Expression Analysis (LTEA) Assay for CYP3A7 using HepaRG (AID 2283492)
Method in brief: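 Human HepaRG liver cells, 48 h post-plating, switched to serum-free induction medium and exposed in duplicate for 48 h. Dosing: 100 uM top, half-log dilutions, 8 points, 0.5% DMSO vehicle. Read-out: CYP3A7 mRNA, gain or loss fitted against DMSO baseline.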

CYP3A5 (gene 1577) = assay: LTEA_HepaRG_CYP3A5: Life Technologies and Expression Analysis (LTEA) Assay for CYP3A5 using HepaRG (AID 2283493)
Method in brief: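 mRNA levels were quantified by qRT-PCR on Fluidigm arrays and normalized to three housekeeping genes. Differentiated HepaRG cells received 48 h exposure (top 100 uM, half-log steps, 0.5% DMSO vehicle, duplicate); bidirectional fitting versus DMSO.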

[3] = read-out: Fatty Acid-Binding Protein 1 (FABP1), FABP1 (gene 2168); assay: LTEA_HepaRG_FABP1: Life Technologies and Expression Analysis (LTEA) Assay for Fatty Acid-Binding Protein 1 (FABP1) using HepaRG (AID 2283494)
Method in brief: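 Values reflect bidirectional concentration-response fitting of FABP1 mRNA change against 0.5% DMSO controls. Human HepaRG cultures received eight half-log doses (top 100 uM) for 48 h; expression quantified by TaqMan qRT-PCR with housekeeping-gene normalization.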

[4] = read-out: Cytochrome P450 4A22 (Homo sapiens) (UniProt Q5TCH4); assay: LTEA_HepaRG_CYP4A22: Life Technologies and Expression Analysis (LTEA) Assay for Cytochrome P450 4A22 (CYP4A22) using HepaRG (AID 2283495)
Method in brief: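 Readout is CYP4A22 transcript induction or loss, quantified by qRT-PCR and normalized to ACTB, GAPDH and POLR2A. Human HepaRG cells receive test chemicals for 48 h at eight half-log concentrations from 100 uM in 0.5% DMSO.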

[5] = read-out: Cytochrome P450 7A1 (Homo sapiens) (UniProt P22680); assay: LTEA_HepaRG_CYP7A1: Life Technologies and Expression Analysis (LTEA) Assay for Cytochrome P450 7A1 (CYP7A1) using HepaRG (AID 2283496)
Method in brief: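 HepaRG, 48 h exposure, 8-pt half-log series from 100 uM, 0.5% DMSO vehicle, duplicates. Readout: TaqMan qRT-PCR mRNA vs three housekeeping genes; bidirectional curve fit against DMSO baseline.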

[6] = read-out: Glutamate-cysteine ligase catalytic (GCLC), GCLC (gene 2729); assay: LTEA_HepaRG_GCLC: Life Technologies and Expression Analysis (LTEA) Assay for Glutamate-cysteine ligase catalytic (GCLC) using HepaRG (AID 2283498)
Method in brief: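 Oxidative-stress marker GCLC is measured as mRNA change in human HepaRG liver cells after 48 h chemical treatment in 0.5% DMSO, eight concentrations from 100 uM. Activity is fitted bidirectionally against vehicle.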

[7] = read-out: growth arrest and DNA damage 45 (GADD45G), GADD45G (gene 10912); assay: LTEA_HepaRG_GADD45G: Life Technologies and Expression Analysis (LTEA) Assay for growth arrest and DNA damage 45 (GADD45G) using HepaRG (AID 2283499)
Method in brief: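 Gain or loss of GADD45G mRNA, quantified by TaqMan qRT-PCR against three housekeeping genes, is fitted in both directions relative to 0.5% DMSO. Human HepaRG cultures receive test chemical for 48 h at up to 100 uM.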

[8] = read-out: Glutamate-cysteine ligase regulatory (GCLM), GCLM (gene 2730); assay: LTEA_HepaRG_GCLM: Life Technologies and Expression Analysis (LTEA) Assay for Glutamate-cysteine ligase regulatory (GCLM) using HepaRG (AID 2283500)
Method in brief: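 GCLM expression quantified by qRT-PCR, normalized to three housekeeping genes, after 48 h chemical treatment of HepaRG cells in duplicate at 8 concentrations (top 100 uM, half-log steps, 0.5% DMSO). Changes fitted both directions against vehicle.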

[9] = read-out: Glutathione S-Transferase (GSTA2), GSTA2 (gene 2939); assay: LTEA_HepaRG_GSTA2: Life Technologies and Expression Analysis (LTEA) Assay for Glutathione S-Transferase (GSTA2) using HepaRG (AID 2283497)
Method in brief: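 Oxidative-stress marker GSTA2 is quantified by TaqMan qRT-PCR in HepaRG cultures treated 48 h across an eight-point range to 100 uM. Expression is normalized to endogenous controls and compared with 0.5% DMSO vehicle.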

Measured: AC50

Cytochrome P450 3A7 (Homo sapiens), sequence (P24462 whole entry, looked up): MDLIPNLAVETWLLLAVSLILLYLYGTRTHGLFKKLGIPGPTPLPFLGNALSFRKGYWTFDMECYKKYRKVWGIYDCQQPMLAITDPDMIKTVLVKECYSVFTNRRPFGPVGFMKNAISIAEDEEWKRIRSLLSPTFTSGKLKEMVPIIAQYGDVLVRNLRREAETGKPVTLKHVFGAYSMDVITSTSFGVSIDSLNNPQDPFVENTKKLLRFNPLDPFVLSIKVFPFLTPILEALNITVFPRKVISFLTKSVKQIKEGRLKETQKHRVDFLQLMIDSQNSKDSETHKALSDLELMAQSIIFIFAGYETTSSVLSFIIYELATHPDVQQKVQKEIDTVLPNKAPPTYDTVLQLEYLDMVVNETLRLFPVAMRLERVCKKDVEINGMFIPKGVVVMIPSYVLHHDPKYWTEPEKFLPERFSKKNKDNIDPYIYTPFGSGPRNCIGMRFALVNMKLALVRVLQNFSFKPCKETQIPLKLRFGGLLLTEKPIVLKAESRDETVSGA

NCCOCCOCCN
inactive: [1] | [2] | CYP3A5 (gene 1577) | [3] | [4] | [5] | [6] | [7] | [8]

O=C(O)CC(O)(CC(=O)O)C(=O)O
inactive: [1] | [2] | CYP3A5 (gene 1577) | [3] | [4] | [5] | [6] | [7] | [8]

CC(=O)OC1CC(C)OC(C)O1 (stereo not given)
inactive: [1] | [2] | CYP3A5 (gene 1577) | [3] | [4] | [5] | [9] | [6] | [7] | [8]

CCCC(=O)O
inactive: [1] | [2] | CYP3A5 (gene 1577) | [3] | [4] | [5] | [9] | [6] | [7] | [8]

CCC(C)N(C)C(=O)c1cc2ccccc2c(-c2ccccc2Cl)n1 (stereo not given)
active: CYP3A5 (gene 1577) 31.8 µM | [3] 13 µM | [4] 13.1 µM | [7] 8.59 µM
inactive: [1] | [2] | [5] | [9] | [8]

CN(C)CCCN1c2ccccc2Sc2ccc(Cl)cc21
active: CYP3A5 (gene 1577) 83.7 µM | [3] 88.3 µM | [5] 81.3 µM | [9] 86.4 µM | [7] 49.7 µM
inactive: [1] | [2] | [4] | [8]

CC(C)(C)c1ccccc1
inactive: [1] | [2] | CYP3A5 (gene 1577) | [3] | [4] | [5] | [9] | [7] | [8]

C/C=C/c1ccc(OC)cc1
inactive: [1] | CYP3A5 (gene 1577) | [3] | [4] | [5] | [9] | [6] | [7] | [8]

CSc1ccc(Oc2ccc(S(N)(=O)=O)cc2CN(C)C)cc1C
inactive: [1] | CYP3A5 (gene 1577) | [3] | [5] | [9] | [8]
active: [4] 85.1 µM | [7] 50 µM

Cc1cn([C@H]2C=C[C@@H](CO)O2)c(=O)[nH]c1=O
inactive: [1] | CYP3A5 (gene 1577) | [3] | [4] | [5] | [9] | [6] | [7] | [8]

CCCCCCCCCCCCCCCCO
inactive: CYP3A5 (gene 1577) | [3] | [4] | [9] | [6] | [7] | [8]
active: [1] 0.102 µM | [5] 50 µM

Nc1nc(=S)c2[nH]cnc2[nH]1
active: [1] 0.586 µM | [3] 9.73 µM | [4] 7.06 µM | [5] 10.2 µM | [9] 7.68 µM | [6] 15.3 µM
inactive: CYP3A5 (gene 1577) | [7] | [8]

Nc1nc(Cl)nc2c1ncn2[C@H]1C[C@H](O)[C@@H](CO)O1
active: CYP3A5 (gene 1577) 0.481 µM | [3] 1.33 µM | [4] 5.92 µM | [5] 1.2 µM | [9] 1.76 µM | [6] 1.24 µM | [7] 5.75 µM
inactive: [1] | [8]

CCCCc1nc2cccnc2n1Cc1ccc(-c2ccccc2-c2nnn[nH]2)cc1
active: [2] 13.7 µM | [5] 26.6 µM
inactive: [1] | CYP3A5 (gene 1577) | [4] | [9] | [6] | [7] | [8]

O=C1NC(=O)C(c2ccccc2)(c2ccccc2)N1
inactive: [1] | CYP3A5 (gene 1577) | [5] | [6] | [7] | [8]
active: [3] 17.9 µM | [4] 9.92 µM | [9] 9.92 µM

O=C1CCCCC1
inactive: [1] | CYP3A5 (gene 1577) | [3] | [4] | [5] | [9] | [6] | [7] | [8]

Cc1c(C)c2c(c(C)c1O)CCC(C)(COc1ccc(CC3SC(=O)NC3=O)cc1)O2 (stereo not given)
active: CYP3A5 (gene 1577) 15.8 µM | [4] 25.8 µM | [5] 92.7 µM | [9] 23.2 µM | [6] 93.6 µM | [7] 19.1 µM
inactive: [1] | [3] | [8]

CCCCCCCCCC[N+](C)(C)[O-]
inactive: [1] | [2] | CYP3A5 (gene 1577) | [3] | [4] | [5] | [7] | [8]

Cc1cc(Cc2ccc(N)c(C)c2)ccc1N
active: [5] 5.09 µM
inactive: [1] | CYP3A5 (gene 1577) | [3] | [4] | [9] | [6] | [7] | [8]

Cc1ccc(C(C)(C)C)c(O)c1
inactive: [1] | CYP3A5 (gene 1577) | [3] | [4] | [5] | [9] | [6] | [7] | [8]

COC(=O)CCC(=O)OC
inactive: [1] | CYP3A5 (gene 1577) | [3] | [4] | [5] | [9] | [7] | [8]

CC(=O)OCC(COC(C)=O)OC(C)=O
inactive: [1] | [2] | CYP3A5 (gene 1577) | [3] | [4] | [5] | [7] | [8]

CCN(CC)CCOc1ccc(C(=C(Cl)c2ccccc2)c2ccccc2)cc1
active: [1] 67.8 µM | [4] 13.3 µM | [5] 13.3 µM | [9] 78.6 µM | [8] 78 µM
inactive: CYP3A5 (gene 1577) | [3] | [6] | [7]
